The values below come from article PMC7862700, “An all-to-all approach to the identification of sequence-specific readers for epigenetic DNA modifications on cytosine”.

Common to all, as to assay: DAPPL (digital affinity profiling via proximity ligation, sequencing); 10 mM Tris-HCl pH 7.5, 50 mM NaCl, 1 mM DTT, 4% glycerol, room temperature, 30 min; GST-TFs on glutathione beads, 16-mer random dsDNA library, 0.1% formaldehyde crosslink after washing; high values mean tight binding
One assay concerns the target T1, FEV (Homo sapiens, UniProt Q99581 1-238).
T1 sequence: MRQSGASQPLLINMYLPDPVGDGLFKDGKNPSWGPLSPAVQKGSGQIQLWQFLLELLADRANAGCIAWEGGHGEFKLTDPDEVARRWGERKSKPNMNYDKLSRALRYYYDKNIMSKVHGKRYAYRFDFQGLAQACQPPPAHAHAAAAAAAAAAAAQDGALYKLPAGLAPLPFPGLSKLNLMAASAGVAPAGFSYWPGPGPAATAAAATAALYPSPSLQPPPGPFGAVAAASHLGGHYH
Particulars: protein: recombinant; tags: N-terminal GST; dsDNA, one strand shown. Put shortly:
(§1)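 Yeast served to express human transcription factors as GST fusions, which were then captured on glutathione beads and labelled with DNA barcodes. Pooled with a tag-only sample, they were incubated with 200 nmole of a 16-mer random double-stranded DNA library for 30 min at room temperature in Tris/NaCl/DTT/glycerol buffer, washed, crosslinked with 0.1% formaldehyde, ligated by proximity, amplified by PCR and sequenced. Dividing each hexamer's read frequency for a factor by its frequency for the tag-only sample gives the binding signal.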

The next assay addresses ETV5 (Homo sapiens, UniProt P41161 1-510). The note with it: protein: recombinant; tags: N-terminal GST; dsDNA, one strand shown. In short, it runs like this: as §1
The next assay has as its target HSF1 (Homo sapiens, UniProt Q00613 1-529). Particulars: protein: recombinant; tags: N-terminal GST; chain copies: 3; dsDNA, one strand shown. Put shortly:
as §1

In another assay the target is T2, SPIC (Homo sapiens, UniProt Q8N5J4 1-248).
T2 sequence: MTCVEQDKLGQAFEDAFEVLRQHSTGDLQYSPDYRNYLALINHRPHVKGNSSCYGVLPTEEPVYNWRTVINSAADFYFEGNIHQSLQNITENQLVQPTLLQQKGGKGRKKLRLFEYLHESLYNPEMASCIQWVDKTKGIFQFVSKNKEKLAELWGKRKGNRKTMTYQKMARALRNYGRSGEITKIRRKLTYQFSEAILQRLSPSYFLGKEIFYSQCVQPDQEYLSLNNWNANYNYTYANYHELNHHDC
The note with it: protein: recombinant; tags: N-terminal GST; dsDNA, one strand shown. In short, it runs like this:
as §1

The target in a further assay is ELF4 (Homo sapiens, UniProt Q99607 1-663). The note with it: protein: recombinant; tags: N-terminal GST; dsDNA, one strand shown. In short, it runs like this:
as §1

For another assay, the target named is T3, ELK4 (Homo sapiens, UniProt P28324-2 1-405).
T3 sequence: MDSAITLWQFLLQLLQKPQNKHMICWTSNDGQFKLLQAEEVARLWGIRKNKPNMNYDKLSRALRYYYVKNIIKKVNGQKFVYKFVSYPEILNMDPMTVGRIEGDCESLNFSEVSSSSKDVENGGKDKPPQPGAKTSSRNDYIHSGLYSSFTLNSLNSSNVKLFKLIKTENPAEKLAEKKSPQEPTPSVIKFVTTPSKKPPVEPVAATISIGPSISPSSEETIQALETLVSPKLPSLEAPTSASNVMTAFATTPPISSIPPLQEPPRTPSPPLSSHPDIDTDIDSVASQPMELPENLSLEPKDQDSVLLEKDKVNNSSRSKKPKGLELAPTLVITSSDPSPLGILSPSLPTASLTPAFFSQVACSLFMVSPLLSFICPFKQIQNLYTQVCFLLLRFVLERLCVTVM
Particulars: protein: recombinant; tags: N-terminal GST; dsDNA, one strand shown. Put shortly:
as §1

The next assay concerns the target T4, ETV2 (Homo sapiens, UniProt O00321 1-342).
T4 sequence: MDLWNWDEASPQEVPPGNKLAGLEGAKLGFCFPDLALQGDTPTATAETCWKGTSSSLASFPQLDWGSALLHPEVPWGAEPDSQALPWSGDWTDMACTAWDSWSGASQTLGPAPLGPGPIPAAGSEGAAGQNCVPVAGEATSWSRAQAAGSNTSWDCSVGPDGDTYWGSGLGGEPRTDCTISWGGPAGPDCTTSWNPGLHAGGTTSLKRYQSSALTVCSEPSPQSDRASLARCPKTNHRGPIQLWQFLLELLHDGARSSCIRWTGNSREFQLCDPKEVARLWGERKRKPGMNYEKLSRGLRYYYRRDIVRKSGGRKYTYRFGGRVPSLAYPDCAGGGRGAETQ
The note with it: protein: recombinant; tags: N-terminal GST; dsDNA, one strand shown. In short, it runs like this: as §1

A further assay addresses T5, ELF3 (Homo sapiens, UniProt P78545 1-371).
T5 sequence: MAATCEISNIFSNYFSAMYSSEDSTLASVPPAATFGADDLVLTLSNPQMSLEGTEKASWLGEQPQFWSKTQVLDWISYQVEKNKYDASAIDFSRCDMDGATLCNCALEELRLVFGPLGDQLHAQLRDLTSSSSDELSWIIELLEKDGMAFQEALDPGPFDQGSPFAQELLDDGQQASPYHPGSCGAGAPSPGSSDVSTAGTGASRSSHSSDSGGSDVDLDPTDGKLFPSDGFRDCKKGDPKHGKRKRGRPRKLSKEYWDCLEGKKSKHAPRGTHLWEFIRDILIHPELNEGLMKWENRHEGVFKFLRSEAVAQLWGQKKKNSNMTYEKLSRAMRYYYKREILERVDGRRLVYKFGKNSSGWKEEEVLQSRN
The note with it: protein: recombinant; tags: N-terminal GST; dsDNA, one strand shown. In short, it runs like this:
as §1

The target of a further assay is CRX (Homo sapiens, UniProt O43186 1-299). The note with it: protein: recombinant; tags: N-terminal GST; dsDNA, one strand shown. In short, it runs like this: as §1
Sequence of CRX (O43186 whole entry): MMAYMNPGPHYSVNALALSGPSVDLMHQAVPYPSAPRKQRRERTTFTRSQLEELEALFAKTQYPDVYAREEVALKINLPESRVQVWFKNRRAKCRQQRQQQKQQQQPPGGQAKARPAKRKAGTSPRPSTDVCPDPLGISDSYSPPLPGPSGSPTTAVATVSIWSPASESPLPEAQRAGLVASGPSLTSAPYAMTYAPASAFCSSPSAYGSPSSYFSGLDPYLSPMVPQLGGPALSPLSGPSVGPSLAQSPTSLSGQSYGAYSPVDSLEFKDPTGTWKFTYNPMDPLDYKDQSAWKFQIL
For another assay, the target named is ETV1 (Homo sapiens, UniProt P50549 1-477). The note with it: protein: recombinant; tags: N-terminal GST; dsDNA, one strand shown. Put shortly: as §1
Sequence of ETV1 (P50549 whole entry): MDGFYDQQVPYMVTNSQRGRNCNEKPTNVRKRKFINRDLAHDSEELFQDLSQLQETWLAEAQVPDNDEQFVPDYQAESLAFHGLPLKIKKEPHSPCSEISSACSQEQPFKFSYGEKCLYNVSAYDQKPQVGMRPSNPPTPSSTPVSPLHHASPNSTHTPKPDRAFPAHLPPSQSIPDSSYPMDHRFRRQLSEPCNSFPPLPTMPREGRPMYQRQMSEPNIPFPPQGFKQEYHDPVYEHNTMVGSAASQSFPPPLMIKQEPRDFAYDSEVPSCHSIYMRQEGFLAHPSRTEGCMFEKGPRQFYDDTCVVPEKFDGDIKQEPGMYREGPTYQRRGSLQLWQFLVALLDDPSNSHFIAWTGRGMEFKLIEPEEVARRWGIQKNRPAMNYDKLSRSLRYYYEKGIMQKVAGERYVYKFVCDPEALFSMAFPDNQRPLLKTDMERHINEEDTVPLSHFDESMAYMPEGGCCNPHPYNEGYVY
In a further assay the target is T6, ERF (Homo sapiens, UniProt P50548 1-548).
T6 sequence: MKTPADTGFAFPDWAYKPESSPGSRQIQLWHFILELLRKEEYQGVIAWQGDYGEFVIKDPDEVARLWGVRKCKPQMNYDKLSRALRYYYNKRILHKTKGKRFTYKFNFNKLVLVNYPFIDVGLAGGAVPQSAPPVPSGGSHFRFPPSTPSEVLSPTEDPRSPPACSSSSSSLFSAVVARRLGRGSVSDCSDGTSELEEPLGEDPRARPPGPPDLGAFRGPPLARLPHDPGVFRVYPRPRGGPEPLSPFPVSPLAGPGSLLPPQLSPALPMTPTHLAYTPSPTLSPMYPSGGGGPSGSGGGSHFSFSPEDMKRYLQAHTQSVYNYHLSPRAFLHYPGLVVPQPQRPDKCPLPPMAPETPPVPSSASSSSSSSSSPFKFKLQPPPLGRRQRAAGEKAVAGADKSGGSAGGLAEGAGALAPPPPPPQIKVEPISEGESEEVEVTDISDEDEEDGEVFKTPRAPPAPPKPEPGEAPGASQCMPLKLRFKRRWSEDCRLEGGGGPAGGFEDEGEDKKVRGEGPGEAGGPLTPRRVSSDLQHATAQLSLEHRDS
Particulars: protein: recombinant; tags: N-terminal GST; dsDNA, one strand shown. Put shortly: as §1

The next assay deals with T7, ETV3L (Homo sapiens, UniProt Q6ZN32 1-361).
T7 sequence: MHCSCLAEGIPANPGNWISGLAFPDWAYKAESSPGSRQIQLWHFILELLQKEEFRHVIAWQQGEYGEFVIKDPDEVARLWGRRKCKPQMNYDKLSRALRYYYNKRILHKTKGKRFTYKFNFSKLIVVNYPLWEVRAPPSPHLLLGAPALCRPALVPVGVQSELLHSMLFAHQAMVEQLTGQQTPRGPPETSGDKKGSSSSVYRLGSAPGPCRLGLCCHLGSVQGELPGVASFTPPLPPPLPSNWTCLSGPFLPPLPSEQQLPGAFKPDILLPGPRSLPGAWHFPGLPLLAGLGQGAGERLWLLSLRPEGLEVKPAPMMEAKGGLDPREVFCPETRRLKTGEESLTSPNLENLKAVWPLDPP
Particulars: protein: recombinant; tags: N-terminal GST; dsDNA, one strand shown. Put shortly: as §1

The target of the next assay is T8, ETS2 (Homo sapiens, UniProt P15036 1-469).
T8 sequence: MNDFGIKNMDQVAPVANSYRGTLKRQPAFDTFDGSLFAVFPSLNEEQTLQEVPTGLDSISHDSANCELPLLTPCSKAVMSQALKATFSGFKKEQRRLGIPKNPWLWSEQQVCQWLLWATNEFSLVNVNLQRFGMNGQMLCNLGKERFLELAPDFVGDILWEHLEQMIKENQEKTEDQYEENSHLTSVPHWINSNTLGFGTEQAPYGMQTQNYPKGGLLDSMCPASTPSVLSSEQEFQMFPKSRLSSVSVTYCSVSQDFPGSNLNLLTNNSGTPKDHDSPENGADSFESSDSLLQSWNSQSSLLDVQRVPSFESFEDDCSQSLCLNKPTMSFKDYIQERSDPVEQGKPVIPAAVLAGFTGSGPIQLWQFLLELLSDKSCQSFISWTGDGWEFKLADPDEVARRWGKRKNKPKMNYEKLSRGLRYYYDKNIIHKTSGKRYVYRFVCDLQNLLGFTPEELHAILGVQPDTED
Particulars: protein: recombinant; tags: N-terminal GST; dsDNA, one strand shown. In short, it runs like this:
as §1

Another assay concerns the target T9, SPDEF (Homo sapiens, UniProt O95238 1-335).
T9 sequence: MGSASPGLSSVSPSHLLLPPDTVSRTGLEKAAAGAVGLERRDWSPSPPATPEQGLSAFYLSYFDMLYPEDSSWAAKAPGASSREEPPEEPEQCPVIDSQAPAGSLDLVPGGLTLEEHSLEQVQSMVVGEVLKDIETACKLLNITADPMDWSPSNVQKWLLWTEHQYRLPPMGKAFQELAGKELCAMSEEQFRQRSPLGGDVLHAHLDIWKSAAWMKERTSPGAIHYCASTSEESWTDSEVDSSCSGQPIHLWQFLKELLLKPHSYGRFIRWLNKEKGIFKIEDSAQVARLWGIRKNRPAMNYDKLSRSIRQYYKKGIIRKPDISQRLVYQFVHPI
The note with it: protein: recombinant; tags: N-terminal GST; dsDNA, one strand shown. Put shortly: as §1

In another assay the target is T10, ETV7 (Homo sapiens, UniProt Q9Y603 1-341).
T10 sequence: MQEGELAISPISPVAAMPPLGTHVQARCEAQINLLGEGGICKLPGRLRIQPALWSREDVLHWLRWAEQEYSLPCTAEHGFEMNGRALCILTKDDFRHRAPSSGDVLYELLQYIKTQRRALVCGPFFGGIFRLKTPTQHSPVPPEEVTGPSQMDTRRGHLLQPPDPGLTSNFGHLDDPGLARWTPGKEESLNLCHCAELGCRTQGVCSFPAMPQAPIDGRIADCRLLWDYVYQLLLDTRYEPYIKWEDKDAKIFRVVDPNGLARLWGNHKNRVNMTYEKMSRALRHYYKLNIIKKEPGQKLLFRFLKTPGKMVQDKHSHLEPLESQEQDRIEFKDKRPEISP
The note with it: protein: recombinant; tags: N-terminal GST; dsDNA, one strand shown. In short, it runs like this: as §1

The next assay has as its target T11, ELF5 (Homo sapiens, UniProt Q9UKW6-2 1-255).
T11 sequence: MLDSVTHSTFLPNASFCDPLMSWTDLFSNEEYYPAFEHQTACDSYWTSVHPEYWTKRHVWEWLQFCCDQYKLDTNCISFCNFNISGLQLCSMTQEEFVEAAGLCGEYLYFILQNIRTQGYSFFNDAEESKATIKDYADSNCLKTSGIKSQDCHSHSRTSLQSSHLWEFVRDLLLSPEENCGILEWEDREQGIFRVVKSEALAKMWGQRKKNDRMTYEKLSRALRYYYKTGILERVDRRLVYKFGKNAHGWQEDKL
Particulars: protein: recombinant; tags: N-terminal GST; dsDNA, one strand shown. In short, it runs like this: as §1

A further assay has as its target T12, ETV3 (Homo sapiens, UniProt P41162-2 1-143).
T12 sequence: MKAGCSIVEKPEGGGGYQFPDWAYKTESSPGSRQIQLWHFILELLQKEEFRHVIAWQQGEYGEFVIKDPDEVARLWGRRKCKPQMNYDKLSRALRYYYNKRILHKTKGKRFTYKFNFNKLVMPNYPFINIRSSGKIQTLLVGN
The note with it: protein: recombinant; tags: N-terminal GST; dsDNA, one strand shown. In short, it runs like this: as §1

The target of another assay is ETV6 (Homo sapiens, UniProt P41212 1-452). Particulars: protein: recombinant; tags: N-terminal GST; dsDNA, one strand shown. In short, it runs like this: as §1
Sequence of ETV6 (P41212 whole entry): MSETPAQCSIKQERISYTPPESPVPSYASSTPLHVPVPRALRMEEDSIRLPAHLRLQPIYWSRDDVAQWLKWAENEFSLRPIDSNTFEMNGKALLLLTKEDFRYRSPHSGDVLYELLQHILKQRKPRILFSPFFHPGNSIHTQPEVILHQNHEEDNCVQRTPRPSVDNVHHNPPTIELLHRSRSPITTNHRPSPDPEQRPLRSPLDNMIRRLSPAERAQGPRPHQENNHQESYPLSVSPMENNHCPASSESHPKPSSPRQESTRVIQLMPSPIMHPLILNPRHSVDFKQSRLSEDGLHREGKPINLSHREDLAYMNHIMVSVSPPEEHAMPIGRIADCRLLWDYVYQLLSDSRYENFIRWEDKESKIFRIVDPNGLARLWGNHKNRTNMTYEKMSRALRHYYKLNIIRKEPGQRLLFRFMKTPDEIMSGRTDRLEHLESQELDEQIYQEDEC

Sequence of HSF1 (Q00613 whole entry): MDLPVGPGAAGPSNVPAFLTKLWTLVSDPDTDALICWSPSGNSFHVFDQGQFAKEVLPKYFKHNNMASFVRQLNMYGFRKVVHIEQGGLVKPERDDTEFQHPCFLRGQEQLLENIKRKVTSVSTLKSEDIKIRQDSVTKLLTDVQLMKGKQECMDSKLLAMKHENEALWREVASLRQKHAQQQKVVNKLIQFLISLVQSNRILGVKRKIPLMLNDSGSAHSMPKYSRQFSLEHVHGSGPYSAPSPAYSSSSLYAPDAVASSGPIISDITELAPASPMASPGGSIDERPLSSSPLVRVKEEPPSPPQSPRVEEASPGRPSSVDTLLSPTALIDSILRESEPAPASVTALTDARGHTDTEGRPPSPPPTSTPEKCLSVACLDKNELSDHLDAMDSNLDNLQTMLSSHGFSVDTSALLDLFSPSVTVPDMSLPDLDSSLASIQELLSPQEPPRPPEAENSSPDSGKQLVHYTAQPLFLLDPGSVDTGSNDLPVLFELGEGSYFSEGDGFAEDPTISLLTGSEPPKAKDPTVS
Sequence of ETV5 (P41161 whole entry): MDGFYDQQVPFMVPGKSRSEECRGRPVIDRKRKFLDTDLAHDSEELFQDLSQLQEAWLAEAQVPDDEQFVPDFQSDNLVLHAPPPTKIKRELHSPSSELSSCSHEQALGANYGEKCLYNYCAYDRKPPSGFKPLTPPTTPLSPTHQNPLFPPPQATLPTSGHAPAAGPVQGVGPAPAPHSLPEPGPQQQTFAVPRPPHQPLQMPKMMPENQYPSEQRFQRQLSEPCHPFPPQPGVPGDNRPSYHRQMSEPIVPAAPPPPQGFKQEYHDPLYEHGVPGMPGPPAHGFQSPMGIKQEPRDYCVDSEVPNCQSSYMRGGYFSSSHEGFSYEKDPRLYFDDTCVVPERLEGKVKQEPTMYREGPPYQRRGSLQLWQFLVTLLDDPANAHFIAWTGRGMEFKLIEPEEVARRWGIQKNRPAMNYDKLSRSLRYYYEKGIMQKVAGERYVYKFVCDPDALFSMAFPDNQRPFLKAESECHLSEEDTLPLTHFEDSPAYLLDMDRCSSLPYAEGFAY
Sequence of ELF4 (Q99607 whole entry): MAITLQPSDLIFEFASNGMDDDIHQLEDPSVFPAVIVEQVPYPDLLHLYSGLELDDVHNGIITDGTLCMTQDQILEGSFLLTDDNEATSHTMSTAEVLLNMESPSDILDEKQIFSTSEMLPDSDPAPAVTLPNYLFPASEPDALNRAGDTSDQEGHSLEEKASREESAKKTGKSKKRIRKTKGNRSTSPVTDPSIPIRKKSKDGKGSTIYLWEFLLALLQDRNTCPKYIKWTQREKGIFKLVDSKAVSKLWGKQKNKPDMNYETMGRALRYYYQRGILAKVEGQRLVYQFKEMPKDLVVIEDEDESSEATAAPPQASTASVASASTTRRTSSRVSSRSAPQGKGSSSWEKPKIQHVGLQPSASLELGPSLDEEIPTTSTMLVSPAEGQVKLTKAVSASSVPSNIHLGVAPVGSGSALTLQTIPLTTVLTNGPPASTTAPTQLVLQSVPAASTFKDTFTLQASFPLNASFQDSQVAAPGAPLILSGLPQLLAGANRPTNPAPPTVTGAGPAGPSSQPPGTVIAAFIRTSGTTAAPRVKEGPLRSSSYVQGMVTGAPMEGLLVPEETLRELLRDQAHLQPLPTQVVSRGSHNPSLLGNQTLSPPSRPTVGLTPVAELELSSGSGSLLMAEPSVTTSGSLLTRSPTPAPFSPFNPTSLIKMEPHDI

Take AAACAA: the binding signal with FEV was 1.28 fold enrichment (6-mer frequency, TF over GST control); with ETV5, 1.28 fold enrichment (6-mer frequency, TF over GST control); with HSF1, 1.23 fold enrichment (6-mer frequency, TF over GST control); in the assay with SPIC, 1.33 fold enrichment (6-mer frequency, TF over GST control); with ELF4 it was 1.31 fold enrichment (6-mer frequency, TF over GST control); in the assay with ELK4 it was 1.28 fold enrichment (6-mer frequency, TF over GST control). Moreover, the binding signal was 1.31 fold enrichment (6-mer frequency, TF over GST control) with ETV2; 1.49 fold enrichment (6-mer frequency, TF over GST control) in the assay with ELF3; 1.06 fold enrichment (6-mer frequency, TF over GST control) with CRX; 1.32 fold enrichment (6-mer frequency, TF over GST control) with ETV1; 1.25 fold enrichment (6-mer frequency, TF over GST control) with ERF; 1.32 fold enrichment (6-mer frequency, TF over GST control) with ETV3L. In addition, the binding signal with ETS2 was 1.32 fold enrichment (6-mer frequency, TF over GST control); with SPDEF, 1.27 fold enrichment (6-mer frequency, TF over GST control); in the assay with ETV7, 1.28 fold enrichment (6-mer frequency, TF over GST control); with ELF5 it was 1.28 fold enrichment (6-mer frequency, TF over GST control); with ETV3, 1.3 fold enrichment (6-mer frequency, TF over GST control); with ETV6, 1.31 fold enrichment (6-mer frequency, TF over GST control).
